# APP 5UTR inh: APP translation inhibition; AID 1285; SH-SY5Y APP 5'UTR-luciferase reporter, luminescence; inhibition, % at 2 µM; 0.82% of 190,000 active;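 active means inhibition above a set limit, derived from the sample mean plus 3 SD, cut at about 45% in these data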
# aSyn UTR inh: 5' untranslated region of α-synuclein, MLPCN primary screen; alpha-synuclein 5'UTR reporter, inhibitor activity; inhibition, % (tested at 7.5 µM); 0.82% of 300,000 active; AID 1813; in the data active means inhibition above about 60%;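 further: H4 neuroglioblastoma cells stably carrying SNCA 5'UTR luciferase fusion; 0% = DMSO wells and 100% = positive control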
# Ba/F3 V617F tox: loss of viability in JAK2V617F-driven Ba/F3 cells | Ba/F3 EpoR-JAK2V617F viability, ATP luminescence | inhibition, % at 5.6 µM | 1.1% of 220,000 active;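 active means inhibition above the campaign mean plus 3 SD over all tested compounds, cut at about 24% in these data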;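 further: cytokine-independent growth of Ba/F3 cells driven by EpoR plus mutant JAK2; 0% = DMSO-treated cells and 100% = JAK inhibitor I control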
# BaF3 tox: reduces parental Ba/F3 cell viability, JAK2V617F counter-screen. CellTiter-Glo ATP luminescence. inhibition, % at 5.6 µM. 1.1% of 220,000 active. AID 1486;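 active means inhibition above a per-campaign cutoff, the mean inhibition of all tested compounds plus 3 SD, cut at about 27% in these data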;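 further: 0% = DMSO wells and 100% = JAK Inhibitor I control wells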
# KLF5 inhibitor: suppresses KLF5 promoter-driven expression; 0.23% of 290,000 active; AID 1700; inhibition, % at 5 µM; DLD-1 KLF5 promoter-luciferase reporter, luminescence;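 active means inhibition above a per-plate limit of that plate's mean compound inhibition plus 3 SD, cut at about 60% in these data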;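 further: 0% = DMSO wells and 100% = LY294002 at 200 µM; higher means less KLF5 promoter-driven luciferase light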
# IEC-6 tox: IEC-6 cytotoxicity, counter-screen for KLF5 inhibitors. inhibition, % at 5 µM. luminescence viability. AID 1825. 0.78% of 290,000 active;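 further: 0% = plate median of test compound wells and 100% = cytotoxic reference compound wells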
# IEC-6 cytotox cf: confirmation of cytotoxic compounds in rat IEC-6 intestinal epithelial cells. shares compounds with IEC-6 tox. IEC-6 rat intestinal epithelial viability, luminescence. inhibition, % at 5 µM. 63% of 1,900 active. AID 1907;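 further: 0% = vehicle and 100% = reference cytotoxic drug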
# An asterisk follows results filed as active; · = no result shown. Sampled rows, rich in hits. Any-hit rate of the full collection: about 2.2%. Unless noted, no stated cut-off is given here; in the data, active means inhibition above about 22%; inactive means the rest.
SMILES,APP 5UTR inh,aSyn UTR inh,Ba/F3 V617F tox,BaF3 tox,KLF5 inhibitor,IEC-6 tox,IEC-6 cytotox cf
CCOc1ccc(N=Cc2c(C)[nH]n(-c3nc4ccccc4[nH]3)c2=O)cc1,4.7,38.7,27.9*,34.3*,-23.3,30.4*,52.9*
Cc1ccc2[nH]c(C(=O)N/N=C/c3ccc([N+](=O)[O-])cc3)c(C)c2c1,·,-62.9,·,·,32.1,33.9*,25.5*
COCCOC(=O)c1[nH]c2c(c1C)C(=O)CC(c1ccc(F)cc1)C2 (centres undefined),-16.2,1.5,2.1,10.0,8.7,18.9,·
CC(=O)c1ccc(OCc2cc(C(=O)N3CC4C[C@@H]5CC3C[C@H](C4)C5)no2)cc1,·,-134.3,·,·,-163.3,-0.5,·
Cc1nn(Cc2ccccc2Cl)c2sc(C(=O)Nc3nccs3)cc12,16.7,6.1,2.2,4.7,-24.4,-3.5,·
CN(Cc1ccccc1)C1=CC(=[N+]2CCCCC2)CC(C)(C)C1,·,-19.7,97.8*,78.8*,20.0,33.7*,18.6
O=c1[nH]c(-c2ccccn2)nc(C(F)(F)F)c1Br,6.2,44.1,9.2,27.6*,59.8,68.1*,24.4*
CC1CCN(c2ccc(NC(=O)c3ccc([N+](=O)[O-])o3)cc2)CC1,·,44.3,·,·,·,·,·
COc1ccc(S(=O)(=O)N2c3ccccc3OCC2c2ccccc2)cc1 (centres undefined),·,-11.1,-0.9,2.8,16.7,0.6,·
COC(=O)c1ccc(C2c3c(oc4ccc(Cl)cc4c3=O)C(=O)N2CCN2CCOCC2)cc1 (centres undefined),·,-14.1,1.5,0.5,5.6,10.9,·
COc1ccc(CCNC(=O)C2CCC(C(C)(C)C)CC2)cc1OC (centres undefined),·,10.0,·,·,-25.3,-1.9,·
COc1cccc(NC(=O)CN(C)C(=O)CNC(=O)c2ccc3ccccc3c2)c1,·,-14.0,·,·,·,·,·
CC(/C=N/NC(=O)CNc1n[nH]c(=O)[nH]c1=O)c1ccccc1 (centres undefined),·,8.4,2.5,-0.8,-8.0,5.4,·
CC(C)=NOCC(=O)Nn1c(COc2c(C)cccc2C)nc2ccccc2c1=O,·,-6.2,·,·,3.5,-0.6,·
CS(=O)(=O)N1CCN(c2ccc(NC(=O)c3ccc([N+](=O)[O-])o3)cc2)CC1,65.6*,72.2*,5.8,-7.4,-21.3,24.6*,56.3*
Cn1c(N)nc2nc(CCc3ccccc3)c(=O)[nH]c2c1=O,·,-5.7,·,·,-11.1,1.5,·
COc1cccc(Nc2nc(N)nc(-c3oc4ccccc4c3C)n2)c1,75.9*,-24.6,12.0,13.6,-41.8,24.7*,34.6*
OCCN1CCN(C2CCC(c3ccc(F)cc3)c3ccc(F)cc32)CC1 (centres undefined),·,11.8,·,·,·,·,·
Cc1ccc(Nc2nc(-c3sc(C)nc3C)cs2)cc1,·,6.3,·,·,37.3,75.0*,52.4*
CCOC(=O)CNC1CC(=O)N(c2ccc(Br)cc2)C1=O (centres undefined),·,10.0,·,·,-15.9,4.3,·
Cc1ccc(C(=O)OCC(=O)NNC(=O)c2cccs2)c(O)c1,·,-6.6,·,·,·,·,·
CCOC(=O)Nc1ccc2nc(N3CCCCCC3)sc2c1,·,-313.0,78.5*,67.0*,-24.0,67.0*,60.0*
CCCN(Cc1cc2ccc(C)cc2[nH]c1=O)C(=O)c1cccnc1,-12.6,17.2,3.1,10.2,-22.5,-0.7,·
CCCOc1ccc(C(=O)NNC(=S)NC(=O)c2cccs2)cc1,·,54.3,·,·,27.6,38.7*,50.1*
O=C(NCC1OCCc2ccccc21)c1cc(COc2c(F)cccc2F)on1 (centres undefined),-4.0,-7.5,98.3*,103.0*,36.2,82.4*,-10.1
SMILES,APP 5UTR inh,aSyn UTR inh,Ba/F3 V617F tox,BaF3 tox,KLF5 inhibitor,IEC-6 tox,IEC-6 cytotox cf
CCOC(=O)c1[nH]c(C)c(C(=O)Nc2ccc(F)cc2)c1C,-18.0,0.1,-6.0,-1.5,-43.2,1.3,·
COc1cc(/C=N/NC(=S)NC2CC3C=CC2C3)cc(OC)c1OC (centres undefined),·,10.2,3.5,-5.9,-20.8,27.9*,1.7
COc1ccc(Nc2nc(-c3sc(C)nc3C)cs2)c(OC)c1,·,-123.6,·,·,12.1,59.9*,40.1*
CCNC1=C(Cl)C(=O)c2ccccc2C1=O,-3.6,-23.2,-1.2,2.4,-74.4,18.9,·
COC(CNC(=O)C(=O)NCC1CCCN1S(=O)(=O)c1cccs1)OC (centres undefined),·,14.2,·,·,·,·,·
CN1CCN(c2ccc(NC(=O)c3ccc(-c4ccc(Br)cc4)o3)cc2)CC1,2.3,29.1,6.2,10.3,-33.0,25.4*,-6.3
COc1c(OC)c(O)c2c(=O)cc(-c3c(O)cccc3O)oc2c1OC,9.8,-64.1,2.7,37.0*,-4.5,23.4*,2.6
CCc1c(C)nc2ncnn2c1NCCc1ccc(OC)cc1,19.5,30.9,63.0*,57.4*,17.2,24.4*,23.7*
CNC(=S)NNC(=O)c1cc(C(C)(C)C)nn1Cc1ccc(F)cc1,·,9.4,-0.8,-4.3,-10.7,3.2,·
CC(C)CCC(CCNCc1ccccn1)c1ccc(Cl)cc1 (centres undefined),·,-15.4,·,·,4.4,1.3,·
CCc1ccc(NC(=O)c2nc(S(=O)(=O)Cc3ccccc3)ncc2Cl)cc1,·,90.7*,·,·,14.8,88.0*,6.8
CC(C)n1cc(/C=N/Nc2ccc(C(=O)O)cc2)c2ccccc21,·,-79.3,·,·,44.7,35.2*,54.8*
COc1ccc(C(=O)NC2CCCc3ccccc32)cc1[N+](=O)[O-] (centres undefined),·,21.5,·,·,19.1,36.2*,7.2
CCOc1ccc(C(=O)NC(=S)Nc2cccc(S(=O)(=O)NC3=NCCC3)c2)cc1,89.0*,110.8*,72.3*,79.5*,57.4,64.9*,46.1*
C(=C\c1nnc2c3ccccc3ncn12)/c1ccccc1,72.5*,53.0,81.9*,69.0*,0.6,59.5*,20.2
O=[N+]([O-])c1cc(C=Nc2cccc3c(O)cccc23)ccc1Cl,·,37.6,·,·,-13.2,33.3*,-4.2
CC(=C/c1ccccc1)/C=N/NC(=O)c1ccc2nc[nH]c2c1,17.6,-55.7,0.1,9.3,-16.9,-0.7,·
O=C(/C=C/c1c[nH]c2ccccc12)c1ccccc1,-116.8,-330.2,3.0,4.5,-50.6,0.5,·
CCCNC(=S)N1CCC(C(=O)c2ccc(Cl)cc2)CC1,·,-8.6,·,·,-12.4,1.1,·
CCCCN(CC)C(=O)C1CCC(CNS(=O)(=O)c2cccc3nsnc23)CC1 (centres undefined),·,9.8,·,·,-24.6,-7.4,·
Cn1cccc1/C=C1\SC(=Nc2ccccc2)NC1=O,·,46.4,76.3*,71.7*,39.1,68.2*,57.2*
COc1ccc(C(=O)N/N=C(\C)c2ccccn2)cc1OC,·,43.0,·,·,53.6,39.8*,98.8*
O=C(Nc1nc2ccccc2[nH]1)C1CC1,-10.3,-45.8,17.6,50.3*,-10.2,32.6*,17.4

# Screening results: PubChem BioAssay, several laboratories
